Measured values: PubChem BioAssay AID504607 (Sanford-Burnham Center for Chemical Genomics, 2011)
Out of some 6,200 compounds screened, about 4,800 (77%) were called active. So high a share suggests a set chosen from earlier hits. These entries were drawn from the full list. Values without a mark were called inactive.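 How the source made its calls: active means mean inhibition at 8 µM reaching about 37%, which flags the compound as non-specific (limit read from the data); inactive means the rest.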

Experiment: full-length luciferase signal inhibition, confirmation, counter-screen for Mdm2/MdmX interaction inhibitor project, cell-based, single concentration, SaOS-2 (AID 504607);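 further: p53-null SaOS-2 cells with luciferase driven by a doxycycline-inducible promoter; compound on cells about two nights before reading with doxycycline added after day one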
Conditions: SaOS-2 full-length luciferase counterscreen, luminescence; at 8 µM; stronger effect = higher value

Structure (SMILES) | inhibition
c1ccc2c(c1)C(=NC1CCCCC1)NC2=NC1CCCCC1 | 42.2% (active)
CC[C@]1(C(=O)OC)[C@H]2C(=O)N(Cc3ccccc3)C(=O)[C@H]2[C@H]2CN=C(SCc3ccccc3)N21 | 35.8%
Brc1ccc2ncnc(NCc3cccnc3)c2c1 | 26.8%
CN(C)CC(O)COc1ccc(C(C)(C)c2ccc(OCC(O)CN(C)C)cc2)cc1 (centres undefined) | 56.8% (active)
COc1ccc(OC)c(Nc2nc(-c3ccc(O)c(O)c3)cs2)c1 | 79.9% (active)
CC(=O)c1ccc(S(=O)(=O)N2CCN(C(=O)/C=C/c3ccc4ccccc4n3)CC2)cc1 | 46.9% (active)
CCN(CC)c1ccc(/C=N/NC(=O)c2cnccn2)c(O)c1 | 37.9% (active)
COc1ccc(N=Cc2c(O)[nH]c3ccccc23)cc1OC | 65.3% (active)
CN(NC(=O)c1ccccc1)c1nc2ccccc2nc1C(F)(F)F | 68.8% (active)
CCCCCCCCn1c2c(c(=N)c3c1CCC3)CCCC2 | 22%
Cc1cc(CNC(=O)c2cccc([N+](=O)[O-])c2)c2ccccc2n1 | 41.5% (active)
COc1ccc2c(c1OC)C(=O)OC2Nc1nc(-c2ccccc2)cs1 (centres undefined) | 51.2% (active)
COc1ccc(-c2cc(C(=O)N(C)Cc3ccc(OC)c(OC)c3OC)c3ccccc3n2)cc1OC | 97.7% (active)
COc1cccc2sc(N(CCCN(C)C)C(=O)CCS(=O)(=O)c3ccccc3)nc12 | 21.2%
COC(=O)CCNc1ccc2c(c1)OCCO2 | 51.5% (active)
C=CCn1c(C)cc(C2=NNC(=NCC)SC2)c1C | 24.4%
O=C(NCC#CCSc1nnc(-c2cccc3ccccc23)o1)c1cccs1 | 22.6%
Cc1noc(C)c1-c1ccc2ncnc(NC(C)c3ccco3)c2c1 (centres undefined) | 59.8% (active)
COc1ccccc1N1CCN(C(=O)c2cc(=O)c3cc(C)cc(C)c3o2)CC1 | 101% (active)
NC(=O)c1sc2nc3c(c(-c4ccccc4)c2c1N)CCC3 | 43.5% (active)
CSc1nc(-c2ccccc2)nc(C(Cl)Cl)n1 | 49.7% (active)
O=[N+]([O-])c1ccc(Oc2ccc(F)cc2Br)c2ccncc12 | 16%
Cc1ccc(OCCOCCOc2ccc(Br)cc2/C=N\NC(=O)c2ccncc2)cc1 | 45.5% (active)

Structure (SMILES) | inhibition
COc1cccc2sc(N(CCCN(C)C)C(=O)C(c3ccccc3)c3ccccc3)nc12 | 24.8%
Cc1c(CN2CCC(CO)(CCOc3ccccc3)CC2)[nH]c2ccc(Cl)cc12 | 53.7% (active)
COc1ccc2cc1Oc1ccc(cc1)C[C@H]1c3cc(c(OC)cc3CCN1C)Oc1c(O)c(OC)cc3c1[C@H](C2)N(C)CC3 | 51.1% (active)
C/C(=N\NC(=O)c1ccccc1F)c1ccccn1 | 52.1% (active)
O=C(Nc1ccc2c(c1)OCCO2)C1CCCC1 | 88.1% (active)
CC(=O)Nc1ccc(NC(=O)C(C)OC(=O)c2ccccc2C(=O)c2ccc(Cl)c([N+](=O)[O-])c2)cc1 (centres undefined) | 52.9% (active)
COc1ccccc1N(CC(=O)N/N=C(\C)c1ccccc1O)S(=O)(=O)c1ccc(C)cc1 | 37.3% (active)
Cc1ccc(C(=O)Nc2sc(Cc3ccc4c(c3)OCO4)c(C)c2C(N)=O)cc1 | 89.9% (active)
C=CCn1c(C)cc(C(=O)CN2C(=O)c3ccccc3C2=O)c1C | 103% (active)
CCOC(=O)/C(=C\c1ccc([N+](=O)[O-])cc1)C(=O)c1cc(C(C)=O)c(Nc2ccccc2)s1 | 50.6% (active)
Cc1cccc(CS(=O)(=O)c2ncc(Cl)c(C(=O)Nc3ccc(F)cc3)n2)c1 | 51.2% (active)
Cc1cc(C(=O)COc2ccccc2[N+](=O)[O-])c(C)n1-c1cccc(S(=O)(=O)N2CCOCC2)c1 | 89.8% (active)
Oc1cccc(/C=N/Nc2ccc(Cl)nn2)c1O | 45.7% (active)
CCCOc1ccccc1C1CC(=O)Nc2cc3c(cc21)OCO3 (centres undefined) | 74.9% (active)
Cc1ccc(C2CC(=O)NC(SCC(=O)OCc3ccccc3)=C2C#N)o1 (centres undefined) | 55.9% (active)
COc1ccc(C2CC(c3ccccc3)=NN2C(=O)c2ccc(Cl)c([N+](=O)[O-])c2)cc1 (centres undefined) | 62.6% (active)
COc1ccc(C(=O)O/N=C(\N)Cc2ccc(Cl)cc2Cl)cc1OC | 47.8% (active)
Cc1ccc2occ(/C=N/NC(=O)c3ccccc3C)c(=O)c2c1 | 34.4%
CCOC(=O)c1c(-c2cccc(C)c2)csc1NC(=O)c1c(-c2ccccc2)noc1C | 52.8% (active)
COc1cc(NC(=O)c2ccccc2NS(=O)(=O)c2ccc(Cl)s2)cc(OC)c1 | 40.5% (active)
Cc1ccc(C(=O)N/C(=C/c2ccc(-c3cccc([N+](=O)[O-])c3)o2)C(=O)NCCCN(C)C)cc1 | 44.1% (active)
Nc1nonc1-c1nc2ccccc2n1Cc1ccc(F)cc1 | 71.9% (active)
Cc1cc(C(=O)COC(=O)CNC(=O)c2ccc(F)cc2)c(C)n1Cc1ccco1 | 98.9% (active)

Structure (SMILES) | inhibition
CC(C)n1cnc2c(Nc3cccc(Cl)c3)nc(N(CCO)CCCO)nc21 | 47.6% (active)
O=C(CN1C(=O)c2ccccc2S1(=O)=O)N1CCc2ccccc21 | 15.9%
Cc1nc(N=C(N)N)nc2c(C)cccc12 | 63.3% (active)
Cc1cccc(NC(=O)c2nc(S(=O)(=O)Cc3ccccc3)ncc2Cl)c1 | 50.9% (active)
Cn1nc(-c2ccccc2)c(CSc2cccc(Cl)c2)c1Cl | 51.5% (active)
CCN1C(=O)c2cccc3c(S(=O)(=O)Nc4ccccc4O)ccc1c23 | 76.6% (active)
CCCC(=O)Nc1nc2ccc(NC(=O)c3cccnc3)cc2s1 | 108% (active)
CC(Nc1nc(N2CCCC2)nc2ccccc12)c1ccccc1 (centres undefined) | 88.5% (active)
COc1cc(/C=N/NC(=O)Nc2ccccc2)ccc1OCCOc1ccccc1C | 62.6% (active)
O=C(/C=C/Sc1ncn[nH]1)c1ccc(Cl)cc1 | 51% (active)
CC1CCN(C(=O)c2ccc(S(=O)(=O)Cc3cc(F)ccc3F)c([N+](=O)[O-])c2)CC1 | 44.1% (active)
Clc1ccc2c(c1)C1=C(C(c3ccncc3)O2)C(c2ccc(Br)cc2)n2ncnc2N1 (centres undefined) | 67.2% (active)
COc1ccc(/C=C/C(=O)c2ccc(NS(=O)(=O)c3ccc(C)cc3)cc2)cc1O | 65.2% (active)
CCc1ccc2c(c1)C1(NN=C(c3ccccc3)S1)C(=O)N2 (centres undefined) | 40.3% (active)
Cc1[nH]c(C)c(S(=O)(=O)N2CCN(c3cccc(C(F)(F)F)c3)CC2)c1C(=O)N1CCCCC1 | 54.6% (active)
Cc1ccccc1C(=O)N1CCN(c2ccc(NC(=O)c3cccs3)cc2)CC1 | 65.1% (active)
CCn1cc(CN2CCC(C(=O)Nc3cccc(-c4cccc(Cl)c4)c3)CC2)c(C)n1 | 74.2% (active)
COc1ccc(-c2nn(C)c(=O)c3ccccc23)cc1NC(=O)COc1ccccc1 | 53.5% (active)
Cc1ccccc1C(CC(=O)c1cccs1)C(C#N)C#N (centres undefined) | 45.1% (active)
CC[C@]1(C(=O)OC)[C@H]2C(=O)N(Cc3ccccc3)C(=O)[C@H]2[C@H]2CN=C(SCc3ccc(C#N)cc3)N21 | 54.6% (active)
O=C1[C@H]2[C@@H](c3ccc(F)cc3)N3C(=O)N(c4ccc(C(F)(F)F)cc4)C(=O)[C@@]3(Cc3ccccc3)[C@H]2C(=O)N1C1CCCCC1 | 48.6% (active)
Cc1nnc(N/N=C/c2ccccn2)[nH]c1=O | 20.6%
CN(NC(=O)c1ccccc1F)c1nc(C(F)(F)F)nc2ccccc12 | 63.5% (active)

Structure (SMILES) | inhibition
O=C(CCCN1C(=O)/C(=C/c2cccs2)SC1=S)Nc1ccc(O)cc1 | 43% (active)
Cc1cc(NC(=O)/C=C/C(=O)N(c2ccccc2C)C(C(=O)NC2CCCC2)c2ccc(F)cc2)no1 (centres undefined) | 28.7%
Cc1ccc2nc(-c3ccc(Br)cc3)cn2c1 | 133% (active)
COc1ccc(C(CCN(Cc2ccc(OC)c(OC)c2)C(=O)CCl)c2ccccc2)cc1 (centres undefined) | 58.4% (active)
O=C(CC(O)(C(F)(F)F)C(F)(F)F)Nc1ccc(Cl)c(Cl)c1 | 58.1% (active)
COc1ccc(CCn2c(=N)c(C(=O)NCC3CCCO3)cc3c(=O)n4cccc(C)c4nc32)cc1OC (centres undefined) | 54% (active)
Cc1ccc(CS(=O)(=O)c2ncc(Cl)c(C(=O)Nc3nnc(C)s3)n2)cc1 | 50.9% (active)
COc1ccc(-c2cc(C(F)(F)F)nc(S(C)(=O)=O)n2)cc1OC | 24.3%
CCCCCCCCCCOC(=O)Cn1c(COc2ccc(C)cc2)[n+](C)c2ccccc21 | 59.5% (active)
CCOc1ccc(-c2cc(C(=O)N/N=C/c3ccc(O)cc3)c3ccccc3n2)cc1 | 48.3% (active)
FC(F)(F)c1nnc2c3ccccc3c(Cl)nn12 | 79.9% (active)
Fc1ccccc1/C=C1\CCCC2=C1Nc1ncnn1C2c1ccccc1F (centres undefined) | 3.26%
CCc1ccc(N(CC)c2ncnc3nc[nH]c23)cc1 | 41.2% (active)
O=C(/C=C/c1ccc(OCc2c(F)cccc2Cl)cc1)N1CCOCC1 | 27.7%
O=c1oc2ccccc2cc1-c1cn(-c2ccccc2)c(=S)[nH]1 | 38.4% (active)
Oc1c(CN2CCN(c3ccc(F)cc3)CC2)cc(Cl)c2cccnc12 | 25.7%
COc1ccc(Nc2oc(-c3ccccc3Cl)nc2C#N)cc1 | 79% (active)
O=C(CSc1nc2ccccc2c(=O)[nH]1)Nc1nc(-c2ccc(Br)cc2)cs1 | 47.8% (active)
COc1ccc(CS(=O)/C(Cl)=C(/Cl)C(=O)Nc2ccc(OC)nc2)cc1 (centres undefined) | -0.43%
O=C(CCCN1C(=O)/C(=C/c2ccccc2)SC1=S)Nc1ccc(O)cc1 | 51.8% (active)
